CYP2C19 act – activators of human cytochrome P450 2C19; 96,000 tested, under 10 active; AID 1025; recombinant CYP2C19, luciferin-H EGE luminescence; stronger effect = higher value; 0 = fully inhibited enzyme, 1 = untreated enzyme; activation factor at 5 µM; P33261;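 active means activation factor of at least 2 at 5 µM in the primary screen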;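 further: 0 = wells with 2.5 mM tranylcypromine and 1 = vehicle-only wells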
CYP2C9 inh – inhibitors of human CYP2C9. CYP2C9 Supersomes, luciferin-H conversion, luminescence. inhibition, % at 5 µM. 96,000 compounds, 20% hits;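 active means blocking of liver enzyme CYP2C9 beyond about 50% at 5 µM, limit read from the data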
CYP2C9 act – CYP2C9 (human) activation; P11712; recombinant CYP2C9, luciferin-H conversion, luminescence; stronger effect = higher value; factor 1 = untreated enzyme, 0 = blocked; activation factor at 5 µM; 96,000 compounds, 1.4% hits; AID 1024;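 active means activation factor of 2 or more for CYP2C9 at a 5 µM dose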;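 further: 0 = sulfaphenazole-blocked wells and 1 = vehicle-only wells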
PLAP act – human PLAP activation; 96,000 compounds, 1.2% hits; purified PLAP enzyme, luminescent substrate read-out; stronger effect = higher value; AID 696; activation fold at 20 µM; in the data active means activation fold above about 2
Target sequence (P05187 whole entry, looked up): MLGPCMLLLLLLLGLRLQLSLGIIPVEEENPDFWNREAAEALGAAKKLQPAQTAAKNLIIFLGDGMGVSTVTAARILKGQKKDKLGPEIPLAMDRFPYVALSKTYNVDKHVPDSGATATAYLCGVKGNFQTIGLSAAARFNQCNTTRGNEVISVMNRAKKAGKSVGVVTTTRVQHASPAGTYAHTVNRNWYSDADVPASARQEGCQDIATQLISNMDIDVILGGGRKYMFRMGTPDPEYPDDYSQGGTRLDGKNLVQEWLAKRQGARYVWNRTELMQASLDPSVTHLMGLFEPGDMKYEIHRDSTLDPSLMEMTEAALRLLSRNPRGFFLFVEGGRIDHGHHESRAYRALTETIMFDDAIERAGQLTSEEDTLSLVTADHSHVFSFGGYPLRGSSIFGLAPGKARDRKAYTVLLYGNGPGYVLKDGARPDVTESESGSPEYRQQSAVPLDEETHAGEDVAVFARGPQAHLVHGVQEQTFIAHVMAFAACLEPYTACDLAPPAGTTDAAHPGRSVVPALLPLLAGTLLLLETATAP
CYP2C19 inhib – inhibitors of human CYP2C19 | P33261 | CYP2C19 Supersomes, luciferin-H EGE luminescence, 30 min | inhibition, % at 5 µM | 96,000 compounds, 21% hits;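 active means CYP2C19 inhibition above a set limit at 5 µM in the primary screen, cut at about 50% in these data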;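 further: plate controls were negative control wells for no effect and 2.5 mM tranylcypromine positive control for full effect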
* marks the source's active call; other numbers are inactive results. This is a sample that favours compounds with a hit; in the whole collection about 31% have one here.

SMILES	CYP2C19 act	CYP2C9 inh	CYP2C9 act	PLAP act	CYP2C19 inhib
CC(Oc1cc(C(F)(F)F)cc(C(F)(F)F)c1)C(=O)NC(N)=O (stereo unspecified)	1	-20.7	1.2	1.1	0.3
CCOC(=O)N1CCN(c2ncnc3c2[nH]c2ccc(OC)cc23)CC1	0.4	38.7	0.6	0.9	56.0*
Cc1nc2ncnn2c(C)c1CCC(=O)NCCc1ccccc1	1	-55.4	1.6	1.2	2.4
CCN(CC)c1nc(N)c2c(N)n(-c3ccccc3C)c(=S)c(C#N)c2c1C#N	0.9	21.8	0.8	1.4	10.0
O=C(O)[C@H]1CCCC[C@H]1C(=O)NCCc1ccccc1	1	4.4	1	0.9	-0.9
COc1ccc(CCNC2=C(Cl)C(=O)N(CCc3ccc(OC)c(OC)c3)C2=O)cc1OC	0.7	20.3	0.8	1.1	26.6
CCOc1ccc(/C=N/O)cc1	0.4	14.4	0.9	0.8	55.4*
CC(C)c1ccc(-c2nc(N3CCOCC3)[nH]c(=O)c2C#N)cc1	0.9	10.9	0.9	1.1	7.5
COc1cccc(NC(=O)c2cnsn2)c1	0.8	3.9	1	0.9	16.4
O=C(O)C1CCCCC1C(=O)NCCc1c[nH]c2ccccc12 (stereo unspecified)	0.2	33.0	0.7	1.1	75.3*
O=C(NCC(=O)N(c1cccnc1)C(C(=O)NCc1ccco1)c1ccccc1)c1ccco1 (stereo unspecified)	0.7	1.4	1	1.3	27.3
COc1ccc(NC(=O)/C(Cl)=C(/Cl)S(=O)Cc2ccccc2)cn1 (stereo unspecified)	0.5	92.2*	0.1	0.8	50.8*
Cc1ccc(O)c(NC(=O)c2cccc(S(=O)(=O)N3CCCCC3)c2)c1	0.4	52.7*	0.5	1.1	58.7*
N#Cc1ccccc1NC(=O)CSc1nnc(-c2ccccc2)n1-c1ccccc1	0.6	78.0*	0.2	1.1	35.8
CC1CCN(C(c2ccc(N(C)C)cc2)c2nnnn2Cc2ccc(F)cc2)CC1 (stereo unspecified)	0.7	-6.8	1.1	1.2	25.8
Cc1cccc(C(=O)NNC(=O)C2CCCO2)c1 (stereo unspecified)	1.1	-19.5	1.2	1.7	-5.3
COc1ccccc1N1CCN(C(=O)Nc2cccc(C)c2)CC1	0.8	-29.7	1.3	1.1	21.2
COCC(C)NC(=O)c1cc(-c2ccc(OC)c(OC)c2)on1 (stereo unspecified)	1	-19.6	1.2	0.9	4.6
COn1c(SCC(N)=O)nc2ccccc2c1=O	0.8	13.3	0.9	0.8	16.3
Brc1cccc(-c2nnc3sc(CNC4CCCC4)cn23)c1	0.8	12.5	0.9	0.9	17.7
CC1(C)CC(NC(=O)C23CCC(C)(C(=O)C2)C3(C)C)CC(C)(C)N1 (stereo unspecified)	1	60.1*	0.4	1	-1.1
COc1ccccc1C1SCCN1S(C)(=O)=O (stereo unspecified)	0.4	-28.2	1.3	1	57.4*
CC(=O)OCc1c(C(F)(F)F)nn(C)c1Oc1cccc(C(F)(F)F)c1	0.3	37.3	0.6	1	74.3*
COC(=O)c1ccc(-n2nnnc2SCC(=O)N2CCCCC2)cc1	0.7	55.1*	0.4	0.9	26.0
CCOc1ccc(N(CC(=O)OC)S(=O)(=O)c2ccc(OC)c(OC)c2)cc1	0.4	54.7*	0.5	1.4	63.6*
SMILES	CYP2C19 act	CYP2C9 inh	CYP2C9 act	PLAP act	CYP2C19 inhib
CCOC(=O)C1=C(C)NC(SCC(=O)O)=C(C#N)C1c1ccco1 (stereo unspecified)	1	41.2	0.6	1	-1.9
CCOC(=O)C1CCCN(CCCc2ccccc2)C1 (stereo unspecified)	0.2	20.3	0.8	1.5	79.8*
O=S(=O)(c1ccc(Oc2ccc(S(=O)(=O)N3CCOCC3)cc2)cc1)N1CCOCC1	1	-13.6	1.1	0.9	-1.8
Cc1ccc(C)n1-c1cc(S(=O)(=O)N2CCOCC2)ccc1N1CCCC1	0.8	46.5	0.5	1.4	18.7
O=C(NC1CCCCC1)C(c1ccc2ncccc2c1)N(Cc1ccc(F)cc1)C(=O)c1ccc2c(c1)OCCO2 (stereo unspecified)	0.6	22.0	0.8	1.2	42.0
O=C(CSc1nc(-c2ccco2)cc(C(F)(F)F)n1)NC1CCCC1	0.2	94.0*	0.1	1	82.1*
Cc1ccc(OCCCC(=O)Nc2nccs2)cc1	0.5	54.7*	0.5	0.9	53.9*
Cc1ccc(SCC(=O)NCc2cccnc2)cc1	0.8	26.7	0.7	0.9	18.5
O=C(O)CCC(=O)N1CCN(c2ccc(C(=O)c3ccc(F)cc3)cc2)CC1	1	-5.8	1.1	1.3	2.6
CN(C1CCS(=O)(=O)C1)S(=O)(=O)c1ccc(N2CCCC2=O)cc1 (stereo unspecified)	1	16.6	0.8	0.9	-1.6
O=C(CCCN1C(=O)c2ccccc2C1=O)Nc1c(C(=O)C2CC2)oc2ccccc12	0.8	43.7	0.6	0.9	20.1
COc1ccc(OC)c(N(CC(=O)NCc2cccnc2)S(C)(=O)=O)c1	0.3	12.3	0.9	1.3	70.8*
O=C(CN(CCc1ccccc1)C(=O)Cn1nnc(-c2cccs2)n1)NCc1ccco1	0.4	81.0*	0.2	0.9	56.1*
CCc1ccc2[nH]c(=O)c(CN(CCN3CCOCC3)C(=O)Nc3ccccc3F)cc2c1	0.5	51.9*	0.5	1.4	49.7
CCOc1ccc(NC(=O)c2ccccc2OC)cc1	1	-226.8	3.3*	0.9	3.1
Cc1ccc(CCNS(=O)(=O)c2ccc(C)cc2)cc1	0.5	55.0*	0.4	1	52.4*
CC(C)C(C(=O)Nc1cccnc1)N1C(=O)c2ccccc2C1=O (stereo unspecified)	0.7	63.2*	0.4	0.9	30.2
CN1CCN(C(=O)c2ccc(COc3ccc(Cl)cc3Cl)cc2)CC1	1.1	-1.8	1	1.6	-6.7
O=C(NCc1ccco1)c1ccccc1-c1nc(-c2ccccc2)no1	0.7	54.1*	0.5	0.7	32.1
Cc1ccc(-c2noc(CCC(=O)NCCN3CCc4ccccc4C3)n2)cc1	0.2	71.6*	0.3	1.5	84.4*
CCOc1ccc(-n2c(SCc3nc(-c4cccs4)no3)nnc2-c2ccncc2)cc1	0.1	94.2*	0.1	1.5	91.8*
CS(=O)(=O)N1CCCC(c2nc(-c3ccc(S(=O)(=O)NCc4ccccc4)cc3)no2)C1 (stereo unspecified)	0.8	18.1	0.8	0.8	17.2
CCOC(=O)CNc1nc(OCC#N)nc(N2CCOCC2)n1	1.1	-9.3	1.1	1.1	-10.7
COc1cc(/C=N/NC(=O)c2cccnc2)ccc1OS(=O)(=O)c1ccc(F)cc1	0.3	83.4*	0.2	1.6	66.7*
COC(=O)c1c(-c2cccc3ccccc23)csc1NC(=O)Cc1ccc(OC)c(OC)c1	0.4	87.3*	0.1	1.6	62.2*

From PubChem
